Assay results from PubChem BioAssay AID1117319 (Southern Research Institute, 2015).
Several values for one entry are separate records, joined by “and”; a condition that tells them apart may be missing. Equal entries are not always repeated. About 1,500 (0.58%) of roughly 260,000 compounds were called active. Roughly 5% stayed inconclusive and do not appear here.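 The calls were made as follows: active = inhibition above a set limit at one or more doses, reproduced on every date tested; inconclusive = results disagree between test dates, or hit never tested in dose response; inactive = the rest.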 These entries were drawn from the full list. Potency and affinity values are given separately.

The compounds below were run against Virion infectivity factor (Human immunodeficiency virus type 1 group M subtype B (isolate BH10)) + Virion infectivity factor (Human immunodeficiency virus type 1 group M subtype B (isolate BRU/LAI)) + Virion infectivity factor (Human immunodeficiency virus type 1 group M subtype B (isolate PCV12)) + Virion infectivity factor (Human immunodeficiency virus type 1 group M subtype B (isolate HXB2)) + DNA dC->dU-editing enzyme APOBEC-3G (Homo sapiens) (UniProt P69720+P69721+P69722+P69723+Q9HC16) (assay: HIV-1 Vif–A3G interaction blockers – biochemical, TR-FRET, GST-Vif 1-94, biotin-A3G peptide, dose response retest, primary screen (AID 1117319;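 also: Vif residues 1-94 fused to GST binding biotinylated APOBEC3G peptide 110-148; 0% = full assay without inhibitor and 100% = GST in place of GST-Vif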)). Settings: TR-FRET GST-Vif / biotin-A3G peptide binding; stronger effect = higher value.

inhibition, inactive:
CCOc1ccccc1NC(=O)c1cc2ccccc2oc1=O 5.96%, O=c1[nH][nH]cc1C=Nc1ccccc1O 1.21%, O=C(Nc1ccccc1)c1ccccc1N=Cc1ccccc1O -0.3%, Cc1cccc(NC(=O)Cn2cnc3c(oc4ccccc43)c2=O)c1 4.28%, CCCCn1c(SCC(N)=O)nnc1-c1ccco1 3.37%, c1ccc(OCCCCN2CCOCC2)cc1 16.5%, CCOC(=O)N1CC=C2C(C#N)=C(N)C(C#N)(C#N)[C@H](c3ccsc3)[C@H]2C1 9.32%, CC(C)(C)OC(=O)N1CC=C2C(C#N)=C(N)C(C#N)(C#N)C(c3cccs3)C2C1 (stereo unspecified) 5.47%, CC1CCN(c2nnc(NC(=O)Cn3c(=O)oc4ccccc43)s2)CC1 4.48%, COC(=O)c1c(S(=O)(=O)N2CCOCC2)c(C)n(C)c1C 2.63%, Cc1cn([C@H]2C[C@H](O)[C@@H](CNCc3ccccc3)O2)c(=O)[nH]c1=O -4.57%, CC1CN(C(=O)c2ccn(C)n2)CC(C)O1 (stereo unspecified) -6.54%, O=C(CN1CCN(Cc2ccccc2)CC1)N/N=C\C=C/c1ccco1 29.4%, O=C(CN1C(=O)C(=O)N(Cc2ccco2)C1=O)NC1CCCCC1 10.2%, CC1S/C(=N/N=C/c2ccco2)N(Cc2ccccc2)C1=O (stereo unspecified) 4.75%, CC1S/C(=N/N=C/c2ccco2)N(Cc2ccc(F)cc2)C1=O (stereo unspecified) 2.84%, O=C1C2C3CCC(C3)C2C(=O)N1Cc1ccco1 (stereo unspecified) -17.6%, O=C1CS/C(=N/N=C/c2ccco2)N1Cc1ccc(F)cc1 10.9%, O=C1c2ccccc2C(=O)N1Cc1ccco1 6.23%, CC(c1ccccc1)C1CC(=O)N(Cc2ccco2)C1=O (stereo unspecified) 1.07%, O=c1cc(NCCc2ccccc2)c2ccccc2o1 -9.21%, Cc1ccc(OCCNC(=O)CNC(=O)c2ccccc2Cl)cc1 -0.63%, Cc1cc(C)c(S(=O)(=O)N2CCCC(C(=O)NCCC3=CCCCC3)C2)c(C)c1 (stereo unspecified) 9.17%, O=C(N=C1SC2CS(=O)(=O)CC2N1Cc1ccccc1)C1CC1 (stereo unspecified) -2.49%, COc1ccc(CNc2nc(NCc3ccc(OC)c(OC)c3)n(C(=O)c3cccs3)n2)cc1OC 13.3%, CC(C)N(Cc1nccn1C)C(=O)CC1C(=O)NCCN1Cc1ccc(F)c(F)c1 (stereo unspecified) -8.55%, COc1ccc(CN2CCNC(=O)C2CC(=O)N(Cc2nccn2C)C(C)C)c(OC)c1 (stereo unspecified) -0.6%, Cc1ccc(SCCOCCN2CCc3ccccc3C2)cc1 -8.65%, C/C(Cl)=C/Cc1c(C)[nH]c2ccc(C)cc2c1=O -1.26%, COc1ccc(C(=O)N(C)C(C)c2nccs2)cc1OC1CCN(C(C)=O)CC1 (stereo unspecified) -6.6%, CC1(C)CC2(CC(c3ccccc3)c3ccc(O)cc3O2)NC(=S)N1 (stereo unspecified) 0.62%, CC1(C)CC2(CC(c3ccccc3F)c3cc(Cl)c(O)cc3O2)NC(=S)N1 (stereo unspecified) 0.09%, Cc1cc(C)c(C(=O)NC2CC(C)(C)Cc3c2cnn3-c2ccccc2)o1 (stereo unspecified) 1.78%, O=[N+]([O-])c1ccc(/C=N/Nc2nc(N3CCCCCC3)nc(N3CCCCCC3)n2)o1 10.1%, O=[N+]([O-])c1ccc(-c2ccc(/C=N/Nc3nc(N4CCCC4)nc(N4CCCC4)n3)o2)cc1 -1.43%, COC(=O)C1=C(CS(=O)(=O)c2ccc(Cl)cc2)NC(=O)NC1c1ccc(O)cc1 (stereo unspecified) 9.59%, CC(C)N(C(=O)CSc1nnc(-c2cc3ccccc3cc2O)n1Cc1ccco1)C(C)C 9.68%, CC(=O)c1cccc(NC(=O)c2ccoc2C)c1 7.62%, CC1(C)N=C(c2ccccc2)C(=O)N1 1.67%, CC(C)[C@H](NC(=O)c1ccco1)C(=O)OCC(=O)c1ccc2c(c1)NC(=O)CO2 30.8%, COc1cc(C(=O)NNC(=S)NC(=O)c2ccc(F)cc2)cc(OC)c1OC 13.5%, CCN(CC)CCn1c2ccccc2c2nc3ccccc3nc21 -1.16%, CCc1cc2c(=O)c(-c3nc4ccccc4n3C)c(C)oc2c(CN(CC)CC)c1O -0.78%, CC1=CN2C(=N)/C(=C/c3ccco3)C(=O)N=C2S1 14.9%, CC1=CN2C(=N)/C(=C/c3ccc(Sc4ccc(C)cc4)o3)C(=O)N=C2S1 -0.88%, O=C(Nc1cccc2c1[nH]c1ccccc12)C(F)(F)F -2.08%, COc1ccc2c([N+](=O)[O-])c(Cl)[nH]c2c1 21.2%, COc1cc2[nH]c3c(Cl)ncnc3c2cc1OC -0.29%, COc1ccc(C)cc1S(=O)(=O)NCC(c1ccco1)N1CCc2ccccc2C1 (stereo unspecified) -3.21%, N#CC1=C(N)OC2=C(C(=O)CC(c3ccco3)C2)C1c1ccc(OCc2c(F)cccc2Cl)cc1 (stereo unspecified) 13.6% and 14.7%, COc1cccc(C2C(C#N)=C(N)OC3=C2C(=O)CCC3)c1OC(=O)c1ccco1 (stereo unspecified) 22.1%, Cc1ccc(NC(=O)C(C)Sc2nc(-c3ccccc3)cc(=O)[nH]2)cc1 (stereo unspecified) -0.75%, O=C1C=C(c2ccccc2)C(c2ccccc2)C1 (stereo unspecified) 0.24%, COc1ccc(N2CCN(C(=O)c3ccc(C)cc3Cl)CC2)cc1 6.52%, Cc1onc(-c2ccccc2Cl)c1C(=O)N1CCCC1 -6.38%, COc1ccc(N2CCN(C(=O)COC(=O)c3c(-c4ccccc4)noc3C)CC2)cc1 -5.58%, Cc1onc(-c2ccccc2Cl)c1C(=O)N1CCN(c2ccccc2)CC1 -3.16%, COc1ccc(S(=O)(=O)N2CCN(C(=O)c3c(-c4ccccc4)noc3C)CC2)cc1 0.45%, O=C(COc1ccccc1)N1CCN(c2ccccc2)CC1 10.3%, COc1ccc(C(=O)N2CCN(c3cccc(Cl)c3)CC2)cc1 -2.36%, COc1ccc(N2CCN(C(=O)COc3ccc4ccccc4c3)CC2)cc1 2.55%, CCS(=O)(=O)N1CCC(C(=O)NC2CCCCCCC2)CC1 1.17%, Cc1cc(C(=O)N2CCN(S(=O)(=O)c3ccc(C)c(C)c3)CC2)no1 3.5%, COc1ccc(C)cc1NC(=O)c1cnc2scc(C)n2c1=O -5.79%, COc1ccc2cc(C3CC(c4cccs4)=NN3S(C)(=O)=O)c(Cl)nc2c1 (stereo unspecified) -0.38%, COc1ccc2[nH]c(C(=O)NCc3ccccc3)c(C)c2c1 1.63%, Cc1ccc(NS(=O)(=O)c2csc(C(N)=O)c2)cc1C -5.43%, CN(CC(=O)NCCc1ccc(S(N)(=O)=O)cc1)Cc1ccc(Cl)cc1Cl 4.74%, Cc1cc([N+](=O)[O-])nn1CC(=O)N1CCc2ccccc2C1 -2.29%, Cc1ccc(C)c(NC(=O)CN(C)C(=O)Cc2coc3cc(C)c(C)cc23)c1 0.3%, O=C(COC(=O)c1cnccn1)Nc1cc(S(=O)(=O)N2CCOCC2)ccc1Cl -11.1%, O=[N+]([O-])c1cc(-c2ccc(/C=N/n3cnnc3)o2)ccc1Cl 6.34%, c1ccc(Nc2c(-c3ccco3)nc3ccccn23)cc1 -2.7%, CN(C)c1ccc(-c2nc3ccccn3c2/N=C/c2ccc(Br)cc2)cc1 6.4%, O=[N+]([O-])c1ccc(-c2ccc(C=Nc3cccc4ccccc34)o2)cc1 3.05%, COc1cc(-c2nc3ccccn3c2/N=C/c2cc(OC)c(O)cc2Cl)ccc1O 22.2%, Cc1ccc(Nc2c(-c3ccco3)nc3ccccn23)cc1 12%, Cc1cc([N+](=O)[O-])c(C)cc1-c1ccc(/C=N/n2cnnc2)o1 1.64%, O=[N+]([O-])c1ccc(-c2ccc(/C=N/c3c(-c4ccco4)nc4ccccn34)o2)cc1 7.55%, COc1cc2[nH]c(=S)n(Cc3cccs3)c(=O)c2cc1OC -5.73%, Cc1cc(C)cc(OCC(=O)NN2C(=O)c3ccccc3C2=O)c1 2.37%, Cc1ccc(N(CC(=O)NC(C)(C)C)C(=O)CS(=O)CC(=O)Nc2ccc(F)cc2)cc1 (stereo unspecified) 10.4%, CCN(CC(=O)Nc1ccc(OC)cc1)C(=O)c1ccc2c(c1)NC(=O)C(C)S2 (stereo unspecified) 6.39%, COc1cccc(C(=O)N2CCN(C(=O)c3cccc4ccccc34)CC2)c1OC 1.56%, CSC1=N/C(=C\c2ccccc2)C(=O)N1C 4.78%, O=C(CN1C(=O)S/C(=C/c2ccccn2)C1=O)N1CCOCC1 2.37%, CCCCCn1c(=NC(=O)c2ccco2)c(C(=O)OCC)cc2c(=O)n3ccccc3nc21 4.41% and -0.06%, COc1cc(-c2nnc(NC(=O)CCS(=O)(=O)c3ccccc3)o2)cc(OC)c1OC 2.37%, CC1(C)CC(=O)C2=C(C1)N(Cc1ccco1)C(=O)NC2(C(F)(F)F)C(F)(F)F -1.11%, Cc1cc(/C=C2/C(=O)NN(c3ccccc3)C2=O)c(C)n1-c1ccc(O)cc1 -5.99%, O=C(O)Cn1cc(/C=C2\SC(=O)N(c3ccccc3)C2=O)c2ccccc21 -7.51%, O=C1CNC(=S)N1Cc1ccc(F)cc1 5.9%, O=C1c2cccnc2C(=O)N1Cc1ccco1 7.44%, Cn1cccc1/C=C1\SC(=S)N(NC(=O)c2ccc(F)cc2)C1=O 14.3%, O=C(O)Cn1cc(/C=C2/NC(=O)N(c3ccc(Cl)cc3)C2=O)c2ccccc21 -2.83%, Cc1cc(/C=C2\SC(=S)N(Cc3ccco3)C2=O)c(C)n1-c1ccccc1 3.57%
